Measured values as given in PubChem BioAssay AID1159580 (chemical genetic matrix, 2015).
Several values for one entry are separate records, joined by “and”; a condition that tells them apart may be missing. Identical values can stand only once. The whole screen tested about 5,500 compounds, of which about 2,000 (36%) were called active. Roughly 18% stayed inconclusive and do not appear here. No stated cut-off is given here; in the data, active means normalized growth mostly below about 0.91 (no sharp cut-off); inconclusive means no clear call, values can overlap the other calls; inactive means mostly above about 0.92. Some of the results follow.

Assay: chemical genetic growth profiling, strain panel (AID 1159580);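 further: tested at 20 µM; growth read once vehicle control cultures reached saturation at 30 °C; 1 = growth at the plate median or of vehicle wells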
Conditions: S. cerevisiae deletion strains, growth OD

Measured: normalized growth

CC(=O)O[C@@H]1CC2C(C)(C)[C@H](O)CC[C@]2(C)C2CC[C@@]3(C)[C@H](c4ccoc4)OC(=O)C4OC43[C@@]21C (stereo partly specified)
inactive: locus YAL021C, strain ccr4, stronger effect = lower value 0.991 | locus YAL026C, strain drs2, stronger effect = lower value 1.03 | locus YAL030W, strain snc1, stronger effect = lower value 1.01 | locus YBL061C, strain skt5, stronger effect = lower value 1.01 | locus YBR009C, strain hhf1, stronger effect = lower value 1.04 | locus YBR021W, strain FUR4, stronger effect = lower value 0.974 | locus YBR023C, strain chs3, stronger effect = lower value 1.02 | locus YBR171W, strain sec66, stronger effect = lower value 1.02 | locus YBR229C, strain ROT2, stronger effect = lower value 0.957 | locus YBR231C, strain swc5, stronger effect = lower value 1.02 | locus YBR279W, strain paf1, stronger effect = lower value 1.01 | locus YCL011C, strain gbp2, stronger effect = lower value 1.01 | locus YCL016C, strain dcc1, stronger effect = lower value 1.02 | locus YCL029C, strain bik1, stronger effect = lower value 0.993 | locus YCL061C, strain MRC1, stronger effect = lower value 1.02 | locus YCL069W, strain vba3, stronger effect = lower value 1 | locus YCR088W, strain abp1, stronger effect = lower value 1.01 | locus YDL005C, strain med2, stronger effect = lower value 1.02 | locus YDL035C, strain GPR1, stronger effect = lower value 0.984 | locus YDL040C, strain nat1, stronger effect = lower value 1 | locus YDL074C, strain BRE1, stronger effect = lower value 1 | locus YDL101C, strain DUN1, stronger effect = lower value 0.998 | locus YDL134C, strain PPH21, stronger effect = lower value 1.03 | locus YDL185W, strain tfp1, stronger effect = lower value 0.97 | locus YDL192W, strain arf1, stronger effect = lower value 0.999 | locus YDR001C, strain nth1, stronger effect = lower value 1.01 | locus YDR069C, strain doa4, stronger effect = lower value 1.04 | locus YDR101C, strain arx1, stronger effect = lower value 0.967 | locus YDR137W, strain rgp1, stronger effect = lower value 1.02 | locus YDR159W, strain sac3, stronger effect = lower value 1.05 | locus YDR162C, strain NBP2, stronger effect = lower value 0.999 | locus YDR195W, strain ref2 1.03 | locus YDR297W, strain sur2, stronger effect = lower value 1.01 | locus YDR318W, strain mcm21, stronger effect = lower value 0.996 | locus YDR334W, strain swr1, stronger effect = lower value 1.01 | locus YDR335W, strain msn5, stronger effect = lower value 1.03 | locus YDR388W, stronger effect = lower value 1 | locus YDR392W, strain spt3, stronger effect = lower value 0.834 | locus YDR502C, strain sam2, stronger effect = lower value 1.01 | locus YEL003W, strain gim4, stronger effect = lower value 1.03 | locus YEL037C, strain rad23, stronger effect = lower value 1.01 | locus YEL061C, strain CIN8 (second series), stronger effect = lower value 1.02 | locus YER015W, strain faa2, stronger effect = lower value 1.01 | locus YER016W, strain bim1, stronger effect = lower value 1.02 | locus YER110C, stronger effect = lower value 0.98 | locus YER111C, strain swi4, stronger effect = lower value 1.02 | locus YER155C, strain BEM2 (second series), stronger effect = lower value 1.03 | locus YER155C, strain BEM2, stronger effect = lower value 1.01 | locus YER167W, strain BCK2, stronger effect = lower value 0.996 | locus YFR010W, strain ubp6, stronger effect = lower value 1.04 | locus YGL078C, strain dbp3, stronger effect = lower value 1.01 | locus YGL086W, strain mad1, stronger effect = lower value 0.984 | locus YGL167C, strain pmr1, stronger effect = lower value 1.01 | locus YGL173C, strain kem1, stronger effect = lower value 1.01 | locus YGL227W, strain vid30, stronger effect = lower value 1.02 | locus YGL240W, strain doc1, stronger effect = lower value 1.04 | locus YGL248W, strain PDE1, stronger effect = lower value 1.01 | locus YGL253W, strain hxk2, stronger effect = lower value 0.997 | locus YGR135W, strain pre9, stronger effect = lower value 1.05 | locus YGR252W, strain gcn5, stronger effect = lower value 1.04 | locus YHR013C, strain ard1, stronger effect = lower value 1.02 | locus YHR027C, strain rpn1, stronger effect = lower value 1.01 | locus YHR030C, strain SLT2, stronger effect = lower value 1.07 | locus YHR079C, strain IRE1 (second series), stronger effect = lower value 0.983 | locus YHR079C, strain IRE1, stronger effect = lower value 1.05 | locus YHR094C, strain hxt1, stronger effect = lower value 0.989 | locus YHR129C, strain ARP1, stronger effect = lower value 1.01 | locus YHR142W, strain chs7, stronger effect = lower value 0.939 | locus YHR200W, strain rpn10, stronger effect = lower value 0.996 | locus YIL066C, strain RNR3, stronger effect = lower value 0.973 | locus YIL073C, strain SPO22, stronger effect = lower value 0.958 | locus YIL125W, strain kgd1, stronger effect = lower value 0.962 | locus YIR030C, strain dcg1, stronger effect = lower value 0.988 | locus YJL092W, strain hpr5, stronger effect = lower value 1.02 | locus YJL095W, strain BCK1 (second series), stronger effect = lower value 1.02 | locus YJL095W, strain BCK1, stronger effect = lower value 1.06 and 1.08 | locus YJL115W, strain asf1, stronger effect = lower value 1.02 | locus YJL129C, strain trk1, stronger effect = lower value 1 | locus YJL134W, strain LCB3, stronger effect = lower value 0.991 | locus YJL154C, strain vps35, stronger effect = lower value 0.999 | locus YJL164C, strain tpk1, stronger effect = lower value 1.02 | locus YJL166W, strain qcr8, stronger effect = lower value 1.02 | locus YJL168C, strain set2, stronger effect = lower value 0.996 | locus YJL187C, strain SWE1 (second series), stronger effect = lower value 1.02 | locus YJL187C, strain SWE1, stronger effect = lower value 1.01 | locus YJR043C, strain POL32, stronger effect = lower value 0.977
